According to PubChem BioAssay (NCI):
About 79,000 compounds went through this panel and 15% of them were active in at least one assay; those are over-represented in the sample as a whole. The source made the active and inactive calls. Rule as the data show it: active = growth inhibition above about 70%; inactive = the rest.

What was measured:
[1] = NCI Yeast Anticancer Drug Screen. Data for the rad50 strain (AID 155);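 also: 0% = growth of vehicle-only cultures of the same strain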; conditions: S. cerevisiae rad50 strain growth inhibition; at 50.0 µM; hits give high values
In short: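 Cells are treated with compound, grown, and their growth is then scored against vehicle-only cultures of the same repair-deficient yeast strain.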

[2] = NCI Yeast Anticancer Drug Screen. Data for the mec2-1 strain (AID 157); conditions: S. cerevisiae mec2-1 strain, at 50.0 µM, hits give high values
In short: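 Mutant yeast (mec2-1) grown with compound; growth inhibition relative to vehicle control reported.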

[3] = NCI Yeast Anticancer Drug Screen. Data for the sgs1 mgt1 strain (AID 161);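 also: 0% = growth of cultures given vehicle only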; conditions: S. cerevisiae sgs1 mgt1 strain, at 50.0 µM, hits give high values
In short: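 Compounds are added to genetically altered yeast, and growth is compared with cultures given vehicle alone to give percent inhibition.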

[4] = NCI Yeast Anticancer Drug Screen. Data for the cln2 rad14 strain (AID 165);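 also: 0% = growth equal to vehicle treated cultures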; conditions: S. cerevisiae cln2 rad14 strain, at 50.0 µM, hits give high values
In short: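 Readout is yeast growth inhibition versus vehicle-treated controls, using a strain with cln2 and rad14 alterations exposed to compound.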

[5] = NCI Yeast Anticancer Drug Screen. Data for the bub3 strain (AID 167); conditions: S. cerevisiae bub3 mutant strain, at 50.0 µM, hits give high values
In short: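 Part of a panel of yeast mutants defective in DNA damage repair or cell cycle regulation. Each strain is grown with compound, and inhibition is calculated relative to solvent-treated cultures.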

[6] = NCI Yeast Anticancer Drug Screen. Data for the mlh1 rad18 strain (AID 175); conditions: S. cerevisiae mlh1 rad18 strain growth inhibition; at 50.0 µM; hits give high values
In short: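 Genetically defined yeast (DNA repair-deficient) exposed to compounds; growth inhibition determined relative to vehicle.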

Measured: growth inhibition

N#CCC(=O)Nc1ccccc1
inactive: [1] 37% | [2] 15.7% | [3] 5.8% | [4] -11.8% | [5] 6.25% | [6] 26.2%

CC12CC3CC(C)(C1)CC(N=[N+]=[N-])(C3)C2
inactive: [1] -27.4% | [2] -9.6% | [3] -12.1% | [4] 6.15% | [5] -0.8% | [6] -29.5%

COc1ccc2c(c1)C(=O)CC(C(N)=O)C2 (configuration not stated)
inactive: [1] 20.6% | [2] 2.85% | [3] -29.9% | [4] 3.6% | [5] -13.7% | [6] -32%

CCCCCCCCC(CO)CCCCCC (configuration not stated)
inactive: [1] 15.9% | [2] -1.05% | [3] 31.4% | [4] 1.65% | [5] -6.4% | [6] 9.15%

N#C/C(=C\c1cc(F)cc(F)c1)c1ccccn1
inactive: [1] 9.7% | [2] -0.95% | [3] 0.65% | [4] 3.25% | [5] 3.2% | [6] 30.2%

O=c1c2ccccc2nc(-c2ccccc2)n1NC(=S)Nc1ccccc1
inactive: [1] -27.9% | [2] -42.6% | [3] -39.8% | [4] -13.8% | [5] -19.9% | [6] -19%

CC(=O)Nc1ccc(S(=O)(=O)n2c(=O)oc3cc(Br)ccc32)cc1
inactive: [1] 7.4% | [2] 3.35% | [3] -7% | [4] 2.35% | [5] 0.05% | [6] 0.65%

c1ccc2sc(SCSc3nc4ccccc4s3)nc2c1
inactive: [1] 2.65% | [2] -31.9% | [3] -18.1% | [4] -13.7% | [5] -1.05% | [6] -30.9%

CC(C)CC(CC(C)C)NCC(C)OC(=O)c1ccc(N(C)C)cc1 (configuration not stated)
inactive: [1] 57.5% | [2] -4.2% | [3] 20.2% | [4] -7.55% | [5] 2.6% | [6] 1.3%

CC(C)CCCCCCCCCCCCC(=O)NCC(=O)NC1C(C)OC(Nc2ncnc3c2ncn3C)C(O)C1O (configuration not stated)
inactive: [1] 10% | [2] -14.5% | [3] 9.3% | [4] 15.6% | [5] 4.05% | [6] 11.4%

O=S(=O)(O)c1cc(I)c(O)c2ncccc12
inactive: [1] 18.5% | [2] 1% | [3] -1.05% | [4] -67.8% | [5] 19.4% | [6] 45.4%

COC(=O)Nc1cn2cc(C(=O)c3cccs3)ccc2n1
inactive: [1] -2.5% | [2] -21.5% | [3] -9.95% | [4] -10.5% | [5] -42% | [6] -53.2%

CCCCn1cnc2c(=S)nc[nH]c21
inactive: [1] -2.7% | [2] -1.9% | [3] -6.35% | [4] -11.6% | [5] -1% | [6] -0.95%

CC1CC=C2CCCCC2(C)C1C (configuration not stated)
inactive: [1] 8.7% | [2] 13.7% | [3] 16.2% | [4] -30.9% | [5] -40.6% | [6] 3.7%

COc1ccc(C)cc1NC(=O)/C=C/c1ccccc1
inactive: [1] 1.6% | [2] -6.6% | [3] -6.5% | [4] 16.2% | [5] 30.8% | [6] -7.65%

O=C(Nc1ccc(C(F)(F)F)cc1[N+](=O)[O-])C(=O)Nn1c(=S)[nH]c2ccccc2c1=O
inactive: [1] 20.3% | [2] 11.7% | [3] -4.65% | [4] 18.5% | [5] 7.9% | [6] 23.1%

CCOc1ccc(N=Nc2ccc3oc(=O)c(C(=O)Nc4ccc(OC)cc4)cc3c2)cc1
inactive: [1] 11.4% | [2] 5.9% | [3] -17.7% | [4] -22.1% | [5] 0.8% | [6] 11.6%

Cc1ccc(NC(=O)Nc2ccc(Cl)c(Cl)c2)c(C)c1
inactive: [1] -6.05% | [2] 11.2% | [3] -1.75% | [4] -16.6% | [5] -4.2% | [6] -20.9%

Cc1ccccc1-c1c2ccccc2cc2c1ccc1ccccc12
inactive: [1] 12% | [2] -21.7% | [3] -5.05% | [4] -20.9% | [5] 9.35% | [6] 0.35%

Cc1ncc(CO)c(/C=N/NC(N)=S)c1O
inactive: [1] 3.3% | [2] -13.9% | [3] 3.7% | [4] -34.9% | [5] 0.05% | [6] 13.6%

COc1ccc2c(c1)OC(C)(C)C(c1ccccc1)=C2c1ccc(OCCN2CCCC2)cc1
active: [1] 99.6% | [2] 99.8% | [3] 99.9% | [4] 99.3% | [5] 99.3% | [6] 99.7%

OCCOc1ccc(Cl)cc1Cl
inactive: [1] -6% | [2] -32% | [3] -18.2% | [4] -2.85% | [5] -0.8% | [6] 9.05%

CCCCc1ccncc1
inactive: [1] 5.3% | [2] 4.55% | [3] 18.6% | [4] -25.9% | [5] 8.55% | [6] 19.6%

CC(C)NC(=O)C1C2CCC(C2)C1C(=O)NC(C)C (configuration not stated)
inactive: [1] 3.55% | [2] -1% | [3] 2.35% | [4] -28.4% | [5] -0.3% | [6] -7.25%

C/C(=N\O)C(=O)c1cccc([N+](=O)[O-])c1
inactive: [1] 12% | [2] 8.3% | [3] 15.4% | [4] 2.75% | [5] -7.45% | [6] 27.1%

CCC(C)C(C)(O)CC (configuration not stated)
inactive: [1] -2.6% | [2] -28.9% | [3] -21.8% | [4] 4.1% | [5] -8.8% | [6] -4.8%

Fc1ccc2nc3ccccc3c(SCCNCCSc3c4ccccc4nc4ccc(F)cc34)c2c1
inactive: [1] 43.4% | [2] -4.75% | [3] 17% | [4] 16.1% | [5] 1.5% | [6] 35.2%

CCn1c2c(c3ccccc31)[C@@H](c1ccc(Cl)cc1)CC1C(=O)N(c3ccccc3)C(=O)C21 (some centres not stated)
inactive: [1] 17.8% | [2] 33.3% | [3] 14.8% | [4] -8.05% | [5] 38.4% | [6] 35.5%

COC(=O)Cc1oc(=O)n(-c2ccccc2)c(=O)c1C(=O)OC
inactive: [1] 6.75% | [2] -3.05% | [3] 2.05% | [4] -10.5% | [5] 10.1% | [6] -3.6%

COc1cc(NCCN2CCOCC2)c([N+](=O)[O-])cc1OC
inactive: [1] 22.3% | [2] 12.1% | [3] 8.25% | [4] 2.6% | [5] -0.65% | [6] 8.15%

O=C(Nc1cc(Cl)c(Oc2ccc(Cl)cc2)cc1S(=O)(=O)O)Nc1cccc(Cl)c1Cl
active: [1] 99% | [2] 99.5% | [3] 99.6% | [4] 98.2% | [5] 98.7% | [6] 99.4%

O=C(c1ccc(O)c(C(=O)O)c1)c1ccc(O)c(C(=O)O)c1
inactive: [1] 10.9% | [2] -13.9% | [3] -5.3% | [4] -0.7% | [5] -19.9% | [6] -2.85%

COc1ccc(OC(=O)Nc2ccc(OC)cc2Cl)cc1
inactive: [1] 3% | [2] 5.75% | [3] 7.05% | [4] 12.6% | [5] 24.7% | [6] 7.7%

C/C=C1\CN2CCc3c([nH]c4ccccc34)C2CC1CC(=O)N(C)C (configuration not stated)
inactive: [1] 0.9% | [2] -7.75% | [3] -20.6% | [4] -1% | [5] 1.6% | [6] -5.95%

C=C(C)CC1(C)C(=O)CCC1O (configuration not stated)
inactive: [1] -13.7% | [2] -15.8% | [3] 3.9% | [4] -30.8% | [5] 6.1% | [6] 6.25%

CCC(CC)COC(=O)c1ccccc1C
inactive: [1] 7.45% | [2] -0.15% | [3] -0.85% | [4] -27.1% | [5] 15.4% | [6] 0.6%

CO[C@H]1C=CO[C@@]2(C)Oc3c(C)c(O)c4c(O)c(c(CN5CCN(C)CC5)c(O)c4c3C2=O)NC(=O)/C(C)=C\C=C[C@H](C)[C@H](O)C(C)[C@@H](O)C(C)[C@H](OC(C)=O)[C@@H]1C (some centres not stated)
inactive: [1] -14.5% | [2] -4.85% | [3] -21.1% | [4] 54% | [5] -36.2% | [6] -34.4%
